From PubChem BioAssay (NCI)
About 83,000 compounds went through this panel and 20% of them were active in at least one assay; those are over-represented in the sample as a whole.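 The test compound was applied at a single concentration to cells in 96-well plates for 48 hours, and percent growth was recorded.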 Activity calls are given as the source filed them. Rule for the calls: active = growth percent below 10; inactive = the rest.

Legend:
Experiment in all cases: NCI-60 one-dose screen, 48 h (100 = growth as untreated, 0 = no growth, -100 = all killed)
Conditions in all cases: 10 µM unless noted
[1] = test system: T-47D breast
[2] = test system: BT-549 breast
[3] = test system: MDA-MB-435 melanoma
[4] = test system: SW-620 colon
[5] = test system: MCF7 breast
[6] = test system: HCT-116 colon
[7] = test system: HCC-2998 colon
[8] = test system: KM12 colon

Measured: growth

Cc1cccc(NC(=O)CSc2nc3ccccc3[nH]2)c1
inactive: [1] 88.9% | [2] 104% | [3] 103% | [4] 101% | [5] 92% | [6] 107% | [7] 102% | [8] 100%

C(=N\Nc1ncc(-c2cc3cc4c(cc3o2)OCO4)s1)/c1ccco1
inactive: [1] 35.2% | [2] 48.6% | [3] 69% | [5] 13.7% | [7] 62.7% | [8] 15.8%
active: [4] 2.26% | [6] -13.6%

C[C@H]1[C@H]2[C@H]3CC[C@@H]4[C@@]5(C)C/C(=C/c6cccnc6)C(=O)C(C)(C)[C@@H]5CC[C@@]4(C)[C@]3(C)CC[C@]23CO[C@]1(C)[C@@H](C(=O)/C=C\c1cccnc1)C3
active: [2] -20.1% | [3] -7.3% | [4] -26.4% | [5] 9.88% | [6] -45.6% | [7] -67.2% | [8] -55.6%
inactive: [1] 24.6%

O=C(O)c1ccc2c(c1)CCC2
inactive: [1] 106% | [2] 96.6% | [3] 115% | [4] 108% | [5] 100% | [6] 105% | [7] 115% | [8] 113%

CC(C)Sc1nc(NNC(N)=S)c(C#N)c(-c2ccc(F)cc2)n1
inactive: [1] 83.2% | [2] 104% | [3] 108% | [4] 106% | [5] 99.1% | [6] 94.6% | [7] 101% | [8] 99%

Cn1cc(-c2csc(-c3ccccc3)n2)c2cccnc21
active: [1] -45.4% [100 µM] | [2] -39.4% [100 µM] | [3] -45.2% [100 µM] | [4] -34.1% [100 µM] | [5] -44.7% [100 µM] | [6] -76.9% [100 µM] | [7] -79.3% [100 µM] | [8] -68.6% [100 µM]

CN(c1ccccc1)c1ccc2c(c1)OCCC21CC1Nc1cnccc1C(=O)O (stereo not drawn)
inactive: [1] 72.6% | [2] 64.8% | [3] 82.6% | [4] 80.2% | [5] 65.8% | [6] 33% | [7] 68.2% | [8] 64.2%

Cc1cc(NCc2cc(Nc3ccnc4cc(Cl)ccc34)ccc2F)nc(N2CCOCC2)n1
active: [1] -54.8% | [3] -18.4% | [5] 6.18% | [6] 2.23%
inactive: [2] 75.3% | [4] 32.5% | [7] 55.8% | [8] 44%

N#Cc1c2c(nn(-c3ccccc3)c1=O)C(O)=C([N+](=O)[O-])C(c1ccccc1)C2 (stereo not drawn)
inactive: [1] 35.1% | [2] 91.9% | [3] 83.1% | [4] 80.6% | [5] 24.4% | [6] 58.6% | [7] 101% | [8] 35.7%

Cc1ccc(Nc2nc(N)nc(CSCC(=O)NN)n2)cc1
inactive: [1] 102% | [2] 93.6% | [3] 94.3% | [4] 98.9% | [5] 94.3% | [6] 103% | [7] 109% | [8] 98.1%

CCCCCCCCn1ccc2cc(NC(=O)Cn3cc(CN4CCCC4)nn3)ccc21
active: [3] -72.2% | [4] -54.8% | [5] 8.32% | [7] -54%
inactive: [1] 24.1% | [2] 70.8% | [6] 37.7% | [8] 41.8%

CCOC(=O)c1ccc(N2NC(=O)/C(=C/c3ccc([N+](=O)[O-])o3)C2=O)cc1
inactive: [1] 109% | [2] 99.7% | [3] 109% | [4] 106% | [5] 89.4% | [6] 82.2% | [7] 103% | [8] 106%

CC(=O)N1N=C(c2ccc(Nc3nc(Nc4ccc(F)cc4)nc(Nc4ccc(F)cc4)n3)cc2)CC1c1cccc([N+](=O)[O-])c1 (stereo not drawn)
inactive: [1] 80.3% | [2] 102% | [3] 111% | [4] 96.9% | [5] 88.3% | [6] 92.9% | [7] 54% | [8] 104%

COc1cccc(-c2nn(-c3ccccc3)cc2-c2ccnc(NCCNC(=O)Nc3ccccc3)c2)c1
inactive: [1] 20.3% | [2] 30.2% | [3] 42.9% | [4] 71.9% | [5] 56.6% | [6] 35.3% | [7] 39.1% | [8] 37.6%

O=C(COc1ccc(/C=C2\Oc3ccccc3C2=O)cc1)Nc1nc2ccccc2s1
inactive: [1] 91.4% | [2] 46.2% | [3] 65% | [4] 96.3% | [5] 120% | [6] 87.3% | [7] 107%
active: [8] -28.7%

O=C1CCc2c(sc3[nH]c(=S)n(-c4ccc(OC(F)(F)F)cc4)c(=O)c23)C1
inactive: [1] 20.3% | [2] 38% | [3] 55% | [4] 19.9% | [5] 44.5% | [6] 30.1% | [7] 28.5% | [8] 10.8%

C[C@@]1(CCC#N)[C@H]2CC[C@@H]3[C@H]4[C@H](C(=O)/C=C/c5cccnc5)CC[C@]4(C#N)CC[C@@]3(C)[C@]2(C)CC[C@H]1C(=O)/C=C/c1cccnc1
inactive: [1] 65.2% | [2] 80.7% | [3] 34% | [4] 37.2% | [5] 39.4% | [6] 20% | [7] 105% | [8] 36%

O=c1c2c3c(sc2n2c(-c4cc(-c5ccccc5)nn4-c4ccccc4)nnc2n1Cc1ccccc1)CCCC3
inactive: [1] 72.5% | [2] 97.4% | [3] 85.2% | [4] 83.2% | [5] 68.3% | [6] 55.4% | [7] 98.8% | [8] 84.1%

O=[N+]([O-])c1ccc(C2CC(c3ccccc3)=Nc3ccccc3S2)cc1 (stereo not drawn)
inactive: [1] 70.9% | [2] 95% | [3] 103% | [4] 79.4% | [5] 32.6% | [6] 36.2% | [7] 103% | [8] 73.6%

Cc1cc(NCc2cc(Nc3ccnc4cc(Cl)ccc34)ccc2F)nc(N2CCN(C)CC2)n1
inactive: [2] 28.2% | [8] 14.4%
active: [1] -42.4% | [3] -96.7% | [4] 0.137% | [5] 1.13% | [6] 0.262% | [7] -35.2%

Oc1c(CN2CCCC2)cc(COCc2ccc(Br)cc2)c2cccnc12
inactive: [2] 14.9% | [3] 24.1% | [5] 11.7% | [7] 21.5% | [8] 20.6%
active: [1] -7.63% | [4] 5.64% | [6] 1.8%

Cn1c(-c2c(N)n(Cc3ccc(C(F)(F)F)cc3)c3nc(C#N)c(C#N)nc23)nc2ccccc21
inactive: [3] 14.9% | [7] 14.7%
active: [1] 4.18% | [2] 7.95% | [4] 6.57% | [5] 8.74% | [6] -29% | [8] 5.33%

COC(=O)CCC1=C(C)C2=NC1=CC1=NC(=CC3=NC(=Cc4[nH]c(/c(=C(/C)O)c4C)=C2)C(C(C)=O)=C3C)C(C)=C1CCC(=O)OC
inactive: [1] 82.9% | [2] 100% | [3] 108% | [4] 103% | [5] 98.2% | [6] 102% | [7] 104% | [8] 104%

CCc1c2c(nc3ccc(OC(=O)NCc4ccc(B5OC(C)(C)C(C)(C)O5)cc4)cc13)-c1cc3c(c(=O)n1C2)COC(=O)[C@]3(O)CC
active: [1] 4.82% | [2] 4.12% | [3] -35.2% | [4] 8.04% | [5] 2.39% | [6] 2.81% | [7] -8.14% | [8] -5.38%

Nc1ccc2c(c1)c(N)nn2C(=O)Nc1ccc(Cc2ccccc2)cc1
inactive: [1] 60.4% | [2] 86.4% | [3] 68.9% | [4] 93.4% | [5] 64.3% | [6] 52.5% | [7] 36.9% | [8] 65.3%

CCN1CCN(c2cc(C)nc(NCc3cc(Nc4ccnc5cc(Cl)ccc45)ccc3F)n2)CC1
active: [1] -17.7% | [5] 6.99%
inactive: [2] 98.6% | [3] 50.7% | [4] 40.8% | [6] 11.8% | [7] 28% | [8] 82.7%

COc1ccc(-c2nc(SC(C)C)nc(NNC(N)=S)c2C#N)cc1
inactive: [1] 51.6% | [2] 77.2% | [4] 22.2% | [5] 30.7% | [6] 75.1% | [7] 63.7% | [8] 39.2%
active: [3] -46.4%

N[C@@H](CCCCNCC(=O)O)C(=O)O
inactive: [1] 96.9% | [2] 111% | [3] 102% | [4] 101% | [5] 105% | [6] 106% | [7] 103% | [8] 101%

N=c1sc(Cc2ccc(Cl)cc2)cn1CC(=O)c1ccc(F)cc1
inactive: [1] 64.6% | [2] 94.9% | [3] 37% | [4] 53.5% | [5] 55% | [6] 63.7% | [7] 59% | [8] 39.9%

O=C(c1ccc(Nc2nccc(NCCCCNc3ccnc4cc(Cl)ccc34)n2)cc1)N1CCCCC1
inactive: [2] 97.6% | [8] 54.2%
active: [1] -33.2% | [3] -67.6% | [4] 2.09% | [5] 4.09% | [6] -18.6% | [7] -11.2%

N#Cc1c(-c2cccc(Cl)c2)cc(-c2cccc(F)c2)[nH]c1=O
inactive: [1] 84.5% | [2] 86.4% | [3] 90.4% | [4] 97% | [5] 89.2% | [6] 88.5% | [7] 106% | [8] 87.9%
